Tau fluor counter – counter-screen for tau fibril formation inhibitors; tau K18 P301L Alexa594 fluorescence, heparin fibrillization; Potency, µM (doses to about 57.7 µM), inactives show at the highest dose activity change, negative = decrease; 280,000 compounds, 0.93% hits; note: potency is the fitted concentration of half-maximal effect; nearly all actives have a fitted effect of over 55% in size
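Human K18 P301L tau (15 uM unlabeled plus 0.24 uM Alexa 594-labeled, final) in 100 mM sodium acetate pH 7 was mixed with compound and 20 uM heparin and incubated 6 hr at 37 C.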
NPSR antag – antagonists of human neuropeptide S receptor cAMP signaling; Q6W5P4; Potency, µM (highest dose often 38.3 µM), for the others: at the top dose activity change, negative = inhibition, usual class: inhibitors; CHO-NPSR cells, cAMP TR-FRET, antagonist mode; 220,000 compounds, 1% hits; note: potency is the fitted concentration of half-maximal effect; nearly all actives have a fitted effect of over 50% in size
Target sequence (Q6W5P4 whole entry, looked up): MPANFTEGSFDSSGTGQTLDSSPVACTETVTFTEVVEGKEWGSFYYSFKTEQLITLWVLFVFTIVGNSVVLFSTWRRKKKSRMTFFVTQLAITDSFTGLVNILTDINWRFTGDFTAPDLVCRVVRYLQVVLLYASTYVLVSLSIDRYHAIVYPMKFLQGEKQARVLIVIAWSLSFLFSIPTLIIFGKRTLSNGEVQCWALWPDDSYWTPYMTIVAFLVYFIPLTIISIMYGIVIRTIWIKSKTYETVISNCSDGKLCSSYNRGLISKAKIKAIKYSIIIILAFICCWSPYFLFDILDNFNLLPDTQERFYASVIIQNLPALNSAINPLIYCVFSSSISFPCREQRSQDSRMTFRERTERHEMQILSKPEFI
Tau fibril ThT – tau fibrillization inhibition (ThT binding); 270,000 compounds, 2.1% hits; Potency, µM (doses to about 57.4 µM), for the others: top-dose activity, negative = inhibition, actives largely listed as inhibitors; P10636; recombinant tau K18 P301L, heparin-induced fibrillization, ThT fluorescence; note: potency is the fitted concentration of half-maximal effect; nearly all actives have a fitted effect of over 55% in size
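Tau K18 P301L fragment (15 uM unlabeled plus 0.24 uM Alexa 594-labeled) in 100 mM sodium acetate pH 7 with compound, fibrillization induced by 20 uM heparin for 6 hr at 37 C. Thioflavin T (30 uM) added, fluorescence read after 1 hr (ex 450, em 510 nm).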
PNC assembly inh – inhibitors of perinucleolar compartment assembly | PC3M PTB-GFP, PNC prevalence imaging, 16 h; hits give low values | activity change (PNC), negative = inhibition, % at 10 µM | 140,000 compounds, 3.1% hits | AID 2417;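 active = readout at or below -70, meaning at least 70% loss of cells showing the perinucleolar compartment, a nuclear body marking cancer cells; inconclusive = readout between -30 and a set limit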;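 note: plate controls were DMSO wells for no effect and camptothecin positive control wells for full effect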
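Compounds are pinned in duplicate onto adhered PC3M cells stably expressing GFP-tagged PTB and incubated 16 h at 37 C. Cells are then fixed, nuclei stained with Hoechst, and PNC-positive cells counted.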
JMJD2E inh – blocks human JMJD2E demethylase activity; AID 2147; B2RXH2; JMJD2E catalytic domain, FDH-coupled NADH fluorescence (FDH is formaldehyde dehydrogenase); Potency, µM (series often up to 57.1 µM), without a hit: at the highest dose activity change, negative = inhibition, actives largely listed as inhibitors; 230,000 compounds, 1.6% hits; active = well fitted inhibition curve with a large enough effect, not every such curve was filed as active; inconclusive = small, poorly fitted or top-dose-only effect, or another doubt; inactive = no such curve, though single readings can be large or run the other way;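 note: potency is the fitted concentration of half-maximal effect; 0% = wells with enzyme and -100% = buffer wells without enzyme; nearly all actives have a fitted effect of over 50% in size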
Target sequence (B2RXH2 1-337 limits assumed): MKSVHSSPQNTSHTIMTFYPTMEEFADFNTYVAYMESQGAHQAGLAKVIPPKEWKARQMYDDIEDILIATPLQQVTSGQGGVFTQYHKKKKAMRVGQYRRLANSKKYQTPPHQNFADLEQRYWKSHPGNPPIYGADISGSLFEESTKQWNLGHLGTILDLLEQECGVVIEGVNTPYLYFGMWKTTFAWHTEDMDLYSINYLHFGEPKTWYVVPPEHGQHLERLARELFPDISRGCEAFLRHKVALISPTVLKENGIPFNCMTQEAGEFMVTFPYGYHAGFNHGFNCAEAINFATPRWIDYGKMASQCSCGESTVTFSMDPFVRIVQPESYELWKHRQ
Tau fibril FP – inhibitors of human tau fibril formation | 280,000 compounds, 0.39% hits | K18 P301L tau heparin fibrillization, Alexa594 FP, 6 h | Potency, µM (titrated, usually from 57.7 µM), for the others: at the top dose activity, negative = inhibition, actives largely listed as inhibitors; note: potency is the fitted concentration of half-maximal effect; nearly all actives have a fitted effect of over 55% in size
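Heparin (20 uM) drove fibril formation of recombinant tau K18 P301L, 15 uM unlabeled with 0.24 uM Alexa 594 label, for 6 hr at 37 C in 100 mM sodium acetate pH 7. Fluorescence polarization (555/632 nm) read 1 hr after 30 uM ThT.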
Numbers without * were called inactive; ? = inconclusive; / = no result shown; ! = not active in a repeat; [ ] = dose if it differs, or a comment. The list is not random: actives were taken first. Their share in the collection is about 5.1%. Unless noted, calls come from the whole dose curve; as a rule, active = well fitted curve in the direction sought with a large enough effect; inconclusive = small, poorly fitted or top-dose-only effect, or another doubt; inactive = no such curve, though single readings can be large; an effect the other way counts as inactive or inconclusive. Unless noted, % is set by controls: 0 for no effect and ±100 for the full control effect.

SMILES	Tau fluor counter	NPSR antag	Tau fibril ThT	PNC assembly inh	JMJD2E inh	Tau fibril FP
COc1ccccc1NC(=O)CSc1nnc(NC(=O)NC2CCCCC2)s1	-29.1%	/	-3.5%	/	/	?
CCOC(=O)c1cccc(NC(=O)CC(c2cc(OC)c(OC)c(OC)c2)N2Cc3ccccc3C2=O)c1 (stereo unspecified)	-25.2%	/	-2.1%	/	/	-3.4%
O=C(COC(=O)c1cc(-c2ccco2)nc2ccccc12)NCc1ccc2c(c1)OCO2	-24.4%	-3.9%[46.1 µM]	-16.8%	-100.0*	?	?
Cc1[nH]c(C(=O)N/N=C/c2ccc(N(C)C)cc2)c(C)c1C(=O)N/N=C/c1ccc(N(C)C)cc1	?	-17.3%	2.24µM*	/	?	-0.5%
CCOC(=O)c1cc(S(=O)(=O)Nc2ccc(Br)c(C)c2)[nH]n1	?	/	-7.3%	/	/	-7.8%
Cc1ccc(O)c(NC(=O)CCCC(=O)O)c1	-11.8%	11.5%[7.67 µM]	-11.6%	-101.0*	2.8%	-5.6%
O=C(Nc1ccccc1)Nc1nnc(SCc2ccc(Cl)cc2)s1	-27.8%	-19.5%	10.3%	-17.7	-0.3%	?
CN(C)Cc1cc(O)c(CN(C)C)cc1O	?	4.8%	7.08µM*	/	?	?
O=C(Cn1c(=O)n(Cc2ccco2)c(=O)c2ccc(C(=O)NC3CCCC3)cc21)Nc1ccc(F)cc1	?	/	?	/	/	15.8µM*
COc1cc(C2C=C(C34CC5CC(CC(C5)C3)C4)NC(=S)N2)cc(OC)c1OC (stereo unspecified)	9.3%	10µM*	5.5%	-17.3	-6.6%	5.2%
Cc1cc(C)c(NC(=O)CSc2ccc(-c3sc(-c4ccccc4)nc3C)nn2)c(C)c1	-7.2%	/	-7.6%	/	/	-3.7%
COc1ccc(CN(CCN(C)C)c2ncccn2)cc1	-10.9%	/	-3.9%	/	-0.8%	?
CN1C2C=C3C(C#N)=C(N)C(C#N)(C#N)[C@@H](c4cccc(F)c4)[C@@H]3C1CC2 (stereo partly specified)	-8.5%	-12.4%[46.1 µM]	20µM*	-17.1	?	?
Cn1c(COc2ccccc2)nnc1SCCSc1nnc(COc2ccccc2)n1C	2.0%	-21.8%[46.1 µM]	-13.7%	-18.7	-0.3%	-5.0%
O=C(Nc1nnc(S(=O)(=O)N2CCCCC2)s1)c1ccc(Cl)cc1	-26.8%	/	2µM*	/	/	4.1%
COc1cccc(-c2nnc3n(Cc4ccc(C)cc4)c(=O)c4ccccc4n23)c1O	-6.8%	/	-11.6%	/	/	5.7%
COc1cc(C)ccc1OCCSc1nc2ccc(NC(C)=O)cc2s1	?	/	-5.0%	/	/	25.1µM*
Cc1ccc2c(c1)-c1c(ssc1=S)C(C)(C)N2C(=O)c1ccco1	-22.7%	?	?	-100.0*	2.0%	-1.3%
O=C(CCc1ccccc1)Nc1nc2c(F)cc(F)cc2s1	-10.8%	-4.6%	/	/	-3.7%	-8.0%
O=C(O)c1cc(-c2ccco2)nc2ccc(Br)cc12	?	6.31µM*!	15.8µM*!	?	?	?
CCN(CC)CCNC(=O)c1cn(-c2ccccc2)nc1-c1cccs1	-20.6%	3.2%[46.1 µM]	-2.0%	-24.4	-22.8%	-15.4%
CC1=CC(C)(C(Cl)Cl)C(C)=CC1=O (stereo unspecified)	2.8%	-9.4%[46.1 µM]	10.5%	-100.0*	1.0%	3.2%
Cc1noc(/C=C/Nc2ccc(F)cc2F)c1[N+](=O)[O-]	-18.0%	-36.1%	3.16µM*	/	-0.9%	-0.1%
CN(C(=O)COc1ccc(C(C)(C)C)cc1)C1CCS(=O)(=O)C1 (stereo unspecified)	-5.8%	3.7%[46.1 µM]	-13.7%	-119.7*	-1.7%	?
Cc1ccccc1-c1cc2nccc(-c3cc(Cl)ccc3O)n2n1	4.2%	/	8.6%	/	/	2.1%
SMILES	Tau fluor counter	NPSR antag	Tau fibril ThT	PNC assembly inh	JMJD2E inh	Tau fibril FP
CNc1ccc(Br)cc(C(=O)/C=C/c2cccc(OC)c2)c1=O	?	9.2%[46.1 µM]	11.2µM*	-15.1	?	-16.0%
Oc1ccc(-c2csc(-c3cccnc3)n2)cc1O	?	-26.6%	/	/	14.1µM*	10.7%
Cc1cccc(C)c1Nc1nnc(SCc2nc3ccccc3s2)s1	-13.4%	-13.1%[46.1 µM]	?	-10.7	-7.4%	7.6%
Oc1c(Cl)cc(Cl)cc1C=Nc1ccccc1N1CCCC1	?	3.8%	22.4µM*	?	?	-12.7%
Cc1nc2c(C(=O)NCc3ccc4c(c3)OCO4)cnn2c(C)c1Cc1ccc(F)cc1Cl	-3.3%	10µM*	-7.6%	-20.2	?	-1.6%
CS(=O)(=O)c1nc(-c2ccc(Br)cc2)cc(-c2ccccc2)c1C#N	-21.1%	7.94µM*	-17.9%	71.5	?	-20.8%
O=C(Nc1ncccn1)c1cc([N+](=O)[O-])cc([N+](=O)[O-])c1	8.2%	15.4%	3.4%	-8.9	-9.3%	-0.4%
Cc1cc(Cl)ccc1N=C1N=C(N)c2ccccc21	-8.6%	-30.6%	-16.4%	-18.3	-0.1%	-1.1%
Cc1ccccc1OCC(=O)Nc1ccc2nc(SCCOc3ccccc3)sc2c1	-24.3%	/	?	/	/	-12.8%
CCOc1ccc(S(=O)(=O)NCc2cccnc2)cc1C	-1.4%	16.7%	-4.1%	/	13.6%	-0.3%
Nc1ccc(N2CCOCC2)c2nonc12	?	23.9%	14.1µM*	/	23.8%	?
Cc1ccc(NS(=O)(=O)c2ccc3c(c2)N(C)C(=O)CC(=O)N3C)cc1Cl	-4.4%	/	-6.0%	/	/	6.0%
COc1cc(-c2nc3ccccn3c2/N=C/c2cccc(OC)c2O)ccc1O	-29.3%	-27.0%	?	/	232.4%	?
Cc1cc(N2CCC(C)CC2)nc(-n2nc(C)cc2C)n1	1.8%	-1.3%[46.1 µM]	-5.6%	-95.8*	0.3%	8.4%
Cc1ccc(S(=O)(=O)NC2=C(N3CCN(c4ccccc4F)CC3)C(=O)c3ccccc3C2=O)cc1	?	-25.8%[46.1 µM]	15.8µM*	4.7	-3.8%	4.2%
COc1ccc(N2CC(NC(=O)c3ccc4c(c3)OCO4)CC2=O)cc1 (stereo unspecified)	-1.6%	/	-2.4%	/	/	-0.6%

Screening results (PubChem)
